The term AC50 denotes the concentration giving half of the maximal activity seen.

Each structure is given as a SMILES string. Out of some 16,000 compounds screened, about 4,000 (25%) were called active. About 26% were inconclusive and are not listed. Calls come from the whole dose curve; as a rule, active = well fitted curve in the direction sought with a large enough effect; inconclusive = small, poorly fitted or top-dose-only effect, or effect the other way; inactive = no such curve, though single readings can be large or run the other way. Not all results are given here.
% is set by controls: 0 for no effect and ±100 for the full control effect.

The target in the test is Cytochrome P450 2C9 (Homo sapiens) (UniProt P11712). Briefly: Cytochrome panel assay with activity outcomes. To be noted: recombinant CYP, pro-luciferin dealkylation, luminescence, p450-cyp2c9; series mostly up to 57.1 µM; activity, negative = inhibition: at the top concentration.
Chain of Cytochrome P450 2C9 (Homo sapiens) (P11712 whole entry, looked up): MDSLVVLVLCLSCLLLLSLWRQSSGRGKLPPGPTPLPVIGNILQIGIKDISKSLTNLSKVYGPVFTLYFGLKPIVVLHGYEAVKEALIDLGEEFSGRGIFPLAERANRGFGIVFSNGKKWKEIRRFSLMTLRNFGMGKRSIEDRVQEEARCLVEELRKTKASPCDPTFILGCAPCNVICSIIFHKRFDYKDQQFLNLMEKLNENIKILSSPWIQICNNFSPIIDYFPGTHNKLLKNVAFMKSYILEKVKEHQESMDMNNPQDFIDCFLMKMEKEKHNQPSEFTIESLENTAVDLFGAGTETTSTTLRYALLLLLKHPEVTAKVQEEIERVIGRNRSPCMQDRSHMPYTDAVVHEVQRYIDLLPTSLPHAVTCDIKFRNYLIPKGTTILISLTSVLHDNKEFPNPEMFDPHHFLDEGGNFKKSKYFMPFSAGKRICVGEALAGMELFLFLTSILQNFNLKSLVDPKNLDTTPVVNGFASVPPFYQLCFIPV
Regarding `O=C(c1csnn1)N1CCC2(CC1)CN(Cc1cc(C(F)(F)F)cc(C(F)(F)F)c1)C2`, the “activity, negative = inhibition” value was 17.2% (inactive).

Regarding `CN(CCc1ccc(Cl)c(Cl)c1)CCN1CCCCCC1`, the “activity, negative = inhibition” value was -6.84% (inactive). Same read-out and setting: to `O=C(O)C1C2C=CC3(CN(Cc4ccccn4)C(=O)C13)O2` (stereo not drawn) belongs -6.93% (inactive). For `COc1ccc(OC)c2[nH]c(=O)c(CCNC(=O)c3ccc(S(=O)(=O)N(C)C)cc3)cc12`, the half-maximal activity concentration (AC50) was 7.94 µM (active). For `Cc1cnc(CNc2cc(-c3ccccc3CN(C)C)ncn2)cn1`, the activity, negative = inhibition is 10.9% [at 2.29 µM] (inactive).

With `COc1ccc(Oc2ncc3nc(-c4ccc(Cl)cc4)c(=O)n(C)c3n2)cc1`, the “activity, negative = inhibition” value was -9.75% (inactive). As for `CN1c2ccccc2C(C)(C)C12C=Nc1c(cc(N3CCOCC3)c3ccccc13)O2` (stereo not drawn), the AC50 was 1.58 µM (active).

In the case of `COc1cccc(C(=O)N(Cc2ccccc2)Cc2cc3cc4c(cc3[nH]c2=O)OCCO4)c1`, the AC50 was 10 µM (active).

In the case of `COc1ccc(NC(=O)N2CCCC3(CCN(C(=O)c4cccn4C)CC3)C2)cc1`, the “activity, negative = inhibition” value was 6.73% (inactive). Take `Cc1n[nH]c(C)c1S(=O)(=O)N1CCC(C(=O)O)CC1`: the “activity, negative = inhibition” value was -2.96% (inactive). On to `CCOC(=O)N/N=C1/C[C@@H](O)[C@@H](O)[C@@H]2[C@@H]3C(=O)N(Cc4ccc5c(c4)OCO5)C(=O)[C@H]3CC[C@H]12`, for which the activity, negative = inhibition was -5.83% [at 11.4 µM] (inactive). The same measure, in the same setting: the figure for `Cc1cccc2nc(C(F)(F)F)nc(=O)n12` is -45.6% (inactive). Regarding `Cc1occc1C(=O)NNC(=O)Cc1ccccc1`, the “activity, negative = inhibition” value is -8.8% (inactive). Same read-out and setting: the figure for `COc1ncc2nc(-c3cc(F)cc(F)c3)c(=O)n(C[C@H]3CCCO3)c2n1` is -21.8% (inactive); for `CCc1ccc(OCCCC(=O)Nc2ccc(N3CCCCC3)cc2)cc1` it is -21.4% (inactive).

In the case of `CC(C)(C)C(=O)N1CCN(c2ccc([N+](=O)[O-])c(NCC3CCCO3)c2)CC1` (stereo not drawn), the AC50 was 12.6 µM (active). Consider `O=C(CSc1nc2ccc([N+](=O)[O-])cc2s1)c1ccc2ccccc2c1`, for which the activity, negative = inhibition is -5.5% [at 11.4 µM] (inactive).

As to `COc1ccc(CCn2c(=N)c(C(=O)NCc3ccco3)cc3c(=O)n4ccccc4nc32)cc1`, the AC50 is 20 µM (active). As for `N=C(N)CCNC(=O)[C@@H]1CCC(N)=N1`, the activity, negative = inhibition was -0.797% [at 11.4 µM] (inactive). On the same count and under the same terms, the figure for `CC(C)(C)C(=O)[C@H]([C@@H](c1ccccc1)N1CCOCC1)N1CCOCC1` is 3.46% [at 11.4 µM] (inactive). As to `O=C(O)[C@@H](Cc1c[nH]c2ccccc12)C(=O)NO`, the activity, negative = inhibition is -10.3% [at 11.4 µM] (inactive). On the same count and under the same terms, the figure for `CC(C)NC(=O)/C(=N\O)c1ccccc1` is -13.6% (inactive). `Cc1noc(C)c1-c1nccc(NCc2cccnc2)n1`: the activity, negative = inhibition was 3.9% [at 2.29 µM] (inactive). On the same count and under the same terms, to `O=C(O)[C@@H]1CCCN1` belongs 1.2% [at 11.4 µM] (inactive); to `Cn1c[n+](C)cc1/C=N/O`, 6.26% (inactive). As to `CCOC(=O)C1=C(C)NC(C)=C(C(=O)OC)[C@@H]1c1cccc([N+](=O)[O-])c1`, the AC50 was 0.316 µM (active).

As for `C/C(CCN1CCCc2nc(C)c(C)cc21)=N\OC[C@@H](O)[C@@H]1O[C@@H]2OC(C)(C)O[C@@H]2[C@H]1O`, the activity, negative = inhibition is 2.31% [at 11.4 µM] (inactive).

Regarding `C=CCNC(=O)c1onc(CSc2ccc(F)cc2)c1C(=O)O`, the AC50 is 8.91 µM (active). On the same count and under the same terms, the figure for `Cn1c(=O)[nH]c(=O)c2c1nc(CN(Cc1ccccc1)Cc1ccccc1)n2CCN1CCOCC1` is 15.8 µM (active).

With `Oc1ccc(Cl)cc1C=Nc1cnc2ccccc2c1`, the activity, negative = inhibition was 1.22% [at 11.4 µM] (inactive). For the compound `CN(Cc1ccco1)c1nc(-c2ccc3c(c2)OCO3)nc2ccccc12`, the “activity, negative = inhibition” value is -18.1% [at 2.29 µM] (inactive). Same read-out and setting: to `COc1ccc(C(=O)N2CCC3(CCCN(Cc4ccccc4OC)C3)CC2)cc1` belongs -18.1% (inactive). On the same count and under the same terms, the figure for `O=C(Nc1ccc(-c2cn3ccccc3n2)cc1)c1cc(Br)ccc1O` is -1.72% [at 11.4 µM] (inactive); for `CCOC(=O)c1[nH]c(C)c(/C(O)=C2\C(=O)C(=O)N(CCN3CCOCC3)C2c2cccs2)c1C` (stereo not drawn) it is -25.1% (inactive); for `CC(=O)ON(C(C)=O)S(=O)(=O)c1ccc(Cl)cc1` it is -9.68% (inactive). As to `O=c1sc2ccccc2n1CCCOc1ccccc1`, the concentration at half-maximal activity (AC50) was 12.6 µM (active). Same read-out and setting: the figure for `c1ccc2c(CSc3nnc(-c4ccncc4)o3)cccc2c1` is 0.178 µM (active); for `COc1ccc(OC)c(NC(=O)c2c3c(nc4ccccc24)CCC3)c1` it is 14.1 µM (active). For `CC[C@@H](c1ccccc1)n1c(=O)n2n(c1=O)[C@H]1[C@H](O)[C@H]3O[C@@H]3/C(=N/OCc3ccccc3)[C@@H]1CC2`, the activity, negative = inhibition was -21.9% [at 11.4 µM] (inactive). With `O=C(C1CCN(S(=O)(=O)c2cccc3nsnc23)CC1)N1CCc2ccccc21`, the concentration at half-maximal activity (AC50) was 10 µM (active). In the case of `COC(=O)Cn1c(CN(Cc2ccccc2)Cc2ccccc2)nc2c1c(=O)[nH]c(=O)n2C`, the AC50 was 14.1 µM (active).

As to `Cc1ccccc1-n1nc2c(c1NC(=O)c1ccc(S(=O)(=O)N(C)C)cc1)CSC2`, the AC50 is 2.82 µM (active). Consider `Cc1ccc(Cc2c(C)nc3nc(SCC(=O)NCc4ccco4)nn3c2C)cc1`, for which the half-maximal activity concentration (AC50) was 10 µM (active). The same measure, in the same setting: to `CCc1cccc2c(-c3ccccc3)c3c(nc12)OCC3` belongs 12.6 µM (active). As for `CCCC(=O)Nc1ccc(C(=O)/C=C/c2ccc(SC)cc2)cc1`, the AC50 was 1.78 µM (active). As for `CC(=O)OC[C@@H]1O[C@@H](O/N=C2/C[C@@H](O)[C@@H](O)[C@@H]3[C@@H]4C(=O)N(C[C@@H]5CCCO5)C(=O)[C@H]4CC[C@@H]23)[C@H](OC(C)=O)[C@H](OC(C)=O)[C@@H]1OC(C)=O`, the activity, negative = inhibition was -5.55% [at 11.4 µM] (inactive). Still for that read-out and setting: to `N#Cc1cccc(-c2cc(-n3ccnc3)ncn2)c1` belongs -5.24% [at 2.29 µM] (inactive); to `N#Cc1cccc(-c2cncnc2NCc2cccnc2)c1`, 6.75% [at 2.29 µM] (inactive). Regarding `CNc1ccnc(-c2ccccc2CN(C)C)n1`, the “activity, negative = inhibition” value is 0.444% [at 2.29 µM] (inactive).

Consider `COc1cccc(-c2ccc3ncnc(N4CCN(C)CC4)c3c2)c1`, for which the activity, negative = inhibition is -5.64% [at 2.29 µM] (inactive). For the compound `Cn1c(C(=O)O)c(CC(=O)NCc2cccnc2)c2ccccc21`, the concentration at half-maximal activity (AC50) is 3.55 µM (active). The same measure, in the same setting: to `COc1ccccc1CCn1c(=O)c(-c2cccs2)nc2cncnc21` belongs 2.51 µM (active). On the same count and under the same terms, the figure for `Oc1c(C(O)(c2ccccc2)c2ccc3ccccc3c2O)ccc2ccccc12` is 0.794 µM (active).
